Rac1 wt GTP bind = wildtype Rac1 GTP binding modulators, primary screen, biochemical, GST-Rac1 beads, flow cytometry, multiplex | Ras-related C3 botulinum toxin substrate 1 (Homo sapiens), P63000 | actives 0.27% (n = 190,000) | fluorescent GTP binding; actives lie on both sides; 0 = cold GTP competed, 100 = untreated | GTP binding activity (% of control), % at 10 µM | AID 757, 2007;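 active = GTP binding activity at least 20 points away from the 100% control level, either lower or higher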
Rab7 wt GTP bind = modulators of GTP binding to Rab7, primary screen, biochemical, wildtype, multiplex bead flow cytometry. AID 758, 2007. GST-Rab7 beads, fluorescent GTP binding; actives lie on both sides; untreated = 100%, excess cold GTP = 0%. GTP binding activity (percent of control), % at 10 µM. actives 0.055% (n = 190,000);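 active = fluorescent GTP binding to Rab7 beads changed by at least 20 points from the 100% baseline, either direction, mostly lower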;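 note: median green fluorescence of bound Bodipy-FL-GTP per Rab7 bead population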
Rab2A wt mod = modulators of GTP binding to Rab2A wildtype, primary screen, biochemical, dog, bead-based flow cytometry, multiplex; Ras-related protein Rab-2A (Canis lupus familiaris), P61105; GST-Rab2 wt beads, Bodipy-GTP binding; GTP binding activity, % at 10 µM; actives 0.19% (n = 190,000); AID 760, 2007;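 active = GTP binding activity at least 20 points away from 100%, either lowered or raised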;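 note: 0% = beads with excess unlabeled GTP and 100% = no-compound control corrected for plate trend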
Rac1 act GTP bind = GTP binding modulators of activated mutant Rac1, primary screen, biochemical, bead-based flow cytometry, multiplex, fluorescent GTP; Ras-related C3 botulinum toxin substrate 1 (Homo sapiens), P63000; GST-Rac1 activated beads; actives lie on both sides; 100% means binding = to untreated wells; percent activity (GTP binding), % at 10 µM; actives 0.11% (n = 190,000);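 active = GTP binding at least 20 percentage points away from the 100% baseline, in either direction, so actives lie on both sides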
HRas wt GTP bind = modulators of GTP binding to HRas wildtype, primary screen, biochemical, bead-based flow cytometry, multiplex; GST-Ras wt beads, Bodipy-FL-GTP binding; actives lie on both sides; GTP binding activity, % at 10 µM; AID 759, 2007; GTPase HRas (Homo sapiens), P01112; actives 0.14% (n = 190,000);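 active = GTP binding activity at least 20% away from the 100% baseline, either lowered as inhibitor or raised as activator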;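 note: 0% = unlabeled GTP competition control and 100% = no-compound control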
Cdc42 wt = modulators of GTP binding to wildtype Cdc42, primary screen, biochemical, multiplex bead flow cytometry, Bodipy-GTP; Cell division control protein 42 homolog (Homo sapiens), P60953; GST-Cdc42 beads; actives lie on both sides; percent activity (GTP binding), % at 10 µM; actives 0.2% (n = 190,000);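 active = percent activity GTP binding at least 20 points away from the 100% baseline, either down as inhibitor or up as activator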;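 note: median bead fluorescence of bound Bodipy-FL-GTP at 100 nM; 0% = excess unlabeled GTP control and 100% = no compound control; below 100% means less GTP binding so inhibitor and above means activator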
Target sequence (P60953 whole entry, looked up): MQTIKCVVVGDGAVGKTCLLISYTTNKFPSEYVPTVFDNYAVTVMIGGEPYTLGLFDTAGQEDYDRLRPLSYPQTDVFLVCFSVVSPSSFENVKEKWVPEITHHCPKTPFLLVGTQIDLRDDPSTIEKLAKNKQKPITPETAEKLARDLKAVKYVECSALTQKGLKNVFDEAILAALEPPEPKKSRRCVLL
Active calls of the source: *; [ ] = another dose, or the depositor's remark. A selection: hits, their analogues and other compounds. The true share with any hit is near 0.38%.

`Cn1cccc1CNCCc1ccccc1F` gave Rac1 wt GTP bind 102.0, Rab7 wt GTP bind 100.0, Rab2A wt mod 105.0, Rac1 act GTP bind 101.0, HRas wt GTP bind 104.0 and Cdc42 wt 105.0.
Screening CCn1nc(/C=C/c2ccccc2)nc2c(=O)n(C)c(=O)nc1-2 returned Rac1 wt GTP bind 96.0, Rab7 wt GTP bind 92.0, Rab2A wt mod 83.0, Rac1 act GTP bind 83.0, HRas wt GTP bind 82.0 and Cdc42 wt 76.0*.
For Cc1ccc(-n2c(O)c(/C=N/c3ncc(Br)cc3Br)c(=O)[nH]c2=O)cc1 the results were Rac1 wt GTP bind 123.0*[activator], Rab7 wt GTP bind 94.0, Rab2A wt mod 94.0, Rac1 act GTP bind 98.0, HRas wt GTP bind 94.0 and Cdc42 wt 100.0.
CCOCCCn1c(N)c(C(=O)Nc2sc3c(c2C(=O)OC)CCCC3)c2nc3ccccc3nc21 was read as Rac1 wt GTP bind 82.0, Rab7 wt GTP bind 88.0, Rab2A wt mod 72.0*, Rac1 act GTP bind 87.0, HRas wt GTP bind 72.0* and Cdc42 wt 72.0*.
Screening O=c1[nH]c(=S)[nH]c(O)c1N=Nc1ccc(S(=O)(=O)N2CCc3ccccc32)cc1 returned Rac1 wt GTP bind 120.0*[activator], Rab7 wt GTP bind 97.0, Rab2A wt mod 94.0, Rac1 act GTP bind 98.0, HRas wt GTP bind 93.0 and Cdc42 wt 93.0.
`CCC(=NCCOc1ccc(Cl)cc1)c1c(O)n(C)c(=O)n(C)c1=O` gave Rac1 wt GTP bind 96.0, Rab7 wt GTP bind 98.0, Rab2A wt mod 98.0, Rac1 act GTP bind 94.0, HRas wt GTP bind 96.0 and Cdc42 wt 93.0.
Cc1cccc(-n2c(O)c(C=Nc3ccc(Br)cn3)c(=O)[nH]c2=O)c1 was read as Rac1 wt GTP bind 102.0, Rab7 wt GTP bind 99.0, Rab2A wt mod 102.0, Rac1 act GTP bind 100.0, HRas wt GTP bind 99.0 and Cdc42 wt 98.0.
`Cc1c(N=Nc2c(O)[nH]c(=S)[nH]c2=O)c(=O)n(-c2ccccc2)n1C` gave Rac1 wt GTP bind 105.0, Rab7 wt GTP bind 101.0, Rab2A wt mod 100.0, Rac1 act GTP bind 98.0, HRas wt GTP bind 102.0 and Cdc42 wt 104.0.
